Laboratory results: PubChem BioAssay (NCI)
The panel holds about 79,000 compounds, 15% with a hit somewhere; the sample as a whole holds those more often. Activity calls are given as the source filed them. Cut-off read from the data, not from the text of the source: active = growth inhibition above about 70%; inactive = the rest.

Experiment: NCI Yeast Anticancer Drug Screen. Data for the cln2 rad14 strain (AID 165);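 note: 0% = growth equal to vehicle treated cultures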
Settings: S. cerevisiae cln2 rad14 strain, hits give high values; at 50.0 µM unless noted
How it was run: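 Each compound was tested on cln2 rad14 yeast. Inhibition of growth was calculated against vehicle-exposed controls.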
With `CC(=O)Nc1ccc(S(=O)(=O)O)c(OC(C)=O)c1` the growth inhibition was -11.8% (inactive). For `CN(C)CCN1CC2Cc3ccccc3C1c1ccccc12` (stereo unspecified), the growth inhibition was 28.9% (inactive). With `COc1cc(/C=N/NC(=O)c2ccccc2NC(=O)c2ccccc2)ccc1O` the growth inhibition was -32.5% (inactive). For `NC(=S)Cc1ccncc1`, the growth inhibition was 1.15% (inactive). For `COc1ccc2nc3cc(Cl)ccc3c(SCC(=O)Nc3ccccc3-c3ccccc3NC(=O)CSc3c4ccc(Cl)cc4nc4ccc(OC)cc34)c2c1`, the growth inhibition was 22.9% (inactive). With `COC1C(CO)OC(O)C(O)C1O` (stereo unspecified) the growth inhibition was -5.45% (inactive). In the case of `CCNC(=O)Nc1cccc(C)n1`, the growth inhibition is reported as 27.6% (inactive). For `CCCCCCCCCCCCC(C)O` (stereo unspecified), the growth inhibition was 5.05% (inactive). With `COc1ccc(C2=Nc3c(nc(OC)[nH]c3=O)NC(c3ccccc3)C2)cc1` (stereo unspecified) the growth inhibition was 7.55% (inactive). With `CO[C@@H]1C2=CC=CC=C[C@H]2n2c(=O)n(-c3ccccc3)c(=O)n21` the growth inhibition was -14.4% (inactive). In the case of `CC1(C)OCC2OC3(c4nc(C#N)c(N)o4)OC(C)(C)OC3C2O1` (stereo unspecified), the growth inhibition is reported as -1.7% (inactive). In the case of `O=C1C2CCC2C(=O)N1c1ccc2ccccc2c1` (stereo unspecified), the growth inhibition is reported as -17.9% (inactive). For `CC1(C)C2(Cl)C(Cl)=C(Cl)C13C(Cl)(c1ccc([N+](=O)[O-])cc1C1(Cl)C(Cl)(Cl)C4(Cl)C(Cl)=C(Cl)C13C4(C)C)C2(Cl)Cl` (stereo unspecified), the growth inhibition was -7.6% (inactive). With `CCCCCCCCCCCCCCCCNC(=O)C(=O)/C=C(\O)c1ccc(C)cc1` the growth inhibition was -44.5% (inactive). In the case of `NS(=O)(=O)c1ccc(N=Nc2ncccc2O)cc1`, the growth inhibition is reported as -30.6% (inactive). For `O=C(O)C1(F)CC1(c1ccccc1)c1ccccc1` (stereo unspecified), the growth inhibition was -38.2% (inactive).
